This is an account of results in PubChem BioAssay AID1851 (National Center for Advancing Translational Sciences (NCATS), 2009).

Screen size: about 16,000 compounds; about 5,800 (36%) were called active. Not shown: some 23% with an inconclusive outcome. Calls come from the whole dose curve; as a rule, active = well fitted curve in the direction sought with a large enough effect; inconclusive = small, poorly fitted or top-dose-only effect, or effect the other way; inactive = no such curve, though single readings can be large or run the other way. The list shows a part of the results.
% is set by controls: 0 for no effect and ±100 for the full control effect.

The test deals with Cytochrome P450 2C19 (Homo sapiens) (UniProt P33261). Description: Cytochrome panel assay with activity outcomes. As to conditions: recombinant CYP, pro-luciferin dealkylation, luminescence, p450-cyp2c19; series mostly up to 57.1 µM.
Cytochrome P450 2C19 (Homo sapiens), sequence (P33261 whole entry, looked up): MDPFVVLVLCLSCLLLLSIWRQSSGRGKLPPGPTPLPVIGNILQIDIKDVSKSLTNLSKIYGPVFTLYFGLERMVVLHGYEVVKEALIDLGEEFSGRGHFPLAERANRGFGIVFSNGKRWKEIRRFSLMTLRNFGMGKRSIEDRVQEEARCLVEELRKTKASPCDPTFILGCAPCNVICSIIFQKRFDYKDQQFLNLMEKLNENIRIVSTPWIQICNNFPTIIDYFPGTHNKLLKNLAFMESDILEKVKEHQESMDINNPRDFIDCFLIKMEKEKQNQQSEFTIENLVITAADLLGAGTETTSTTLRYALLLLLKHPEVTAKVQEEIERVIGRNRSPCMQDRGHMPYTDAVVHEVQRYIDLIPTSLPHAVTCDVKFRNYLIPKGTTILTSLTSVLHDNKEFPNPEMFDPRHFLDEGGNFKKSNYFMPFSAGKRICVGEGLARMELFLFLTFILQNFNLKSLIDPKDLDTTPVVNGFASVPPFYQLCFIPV
By AC50 is commonly meant the concentration at which the activity in the assay is half-maximal. Regarding `O=C(c1cccc(F)c1)N1CCC[C@@]2(CCN(c3ccccc3)C2)C1`, the AC50 result is “inactive”.

Take `CN1CCN(c2ncncc2-c2ccccc2Cl)CC1`: the AC50 entry was “inactive”.

`O=[N+]([O-])c1cccc2c[nH]nc12`: the AC50 result is “inactive”.

With `COc1ccc(-c2nc3cnc(N(C)C)nc3n(Cc3cccs3)c2=O)cc1`, the AC50 entry was “inactive”.

For `O=S(=O)(c1ccccc1)N1CCC2(CCCN(c3ncccn3)C2)CC1`, the AC50 was 0.398 µM (active).

`Cc1ccc(C)c(C(=N)c2ccccc2Cc2ccccc2)c1`: the AC50 was 1 µM (active).

In the case of `O=S(=O)(c1ccccc1)N1CCC2(CCCN(c3ccccn3)C2)CC1`, the AC50 was 0.158 µM (active).

Consider `NCC[C@H](O)C(=O)N[C@H]1C[C@@H](N)[C@@H](O[C@H]2O[C@@H](CN)[C@@H](O)[C@@H](O)[C@@H]2O)[C@@H](O)[C@@H]1O[C@H]1O[C@@H](CO)[C@@H](O)[C@@H](N)[C@@H]1O`, for which the activity, negative = inhibition was 8.94% [at 25.6 µM] (inactive).

In the case of `Cc1nn(CC(=O)NCc2ccccc2Cl)c(C)c1[N+](=O)[O-]`, the AC50 is 15.8 µM (active).

With `COc1ccccc1-c1cncnc1NCCc1cnc[nH]1`, the AC50 was 0.0794 µM (active).

`Oc1cc(O)cc(/C=C\c2ccc(O)c(O)c2)c1`: the AC50 result was “inactive”.

Take `COc1ccc(Nc2ncc3nc(-c4cccs4)c(=O)n(Cc4cccc(OC)c4)c3n2)cc1`: the AC50 entry is “inactive”.

Regarding `COc1nc(C)nc(Cl)c1NC1=NCCN1`, the AC50 entry is “inactive”.

In the case of `Cc1ccc2nc(N3CCN(S(=O)(=O)c4ccc5c(c4)OCCO5)CC3)c(C#N)cc2c1`, the concentration at half-maximal activity (AC50) was 2.51 µM (active).

Turning to `CCOC(=O)Cn1c(-c2ccccc2)nc2ccccc2c1=O`, the AC50 was 7.08 µM (active).

Regarding `CCOc1ccc(NC(=O)N2CCC(c3ccc(C)cc3)C2)cc1` (stereo not drawn), the AC50 result was “inactive”.

`COc1ccc(N2C(=O)NC(NC(=O)c3ccncc3)(C(F)(F)F)C2=O)cc1` (stereo not drawn): the AC50 is 6.31 µM (active).

Take `C[N+](C)(C)/N=C\c1ccc(O)c(O)c1`: the activity, negative = inhibition was 12.7% [at 11.4 µM] (inactive).

On to `COc1ccc(CNc2ccnc(-c3cccnc3)n2)c(OC)c1`, for which the AC50 was 2 µM (active).

As to `N=C(N)N1CCc2ccccc2C1`, the AC50 result is “inactive”.

For `Cc1cc(N)c2ccccc2[n+]1CCCCCCCCCC[n+]1c(C)cc(N)c2ccccc21`, the AC50 result was “inactive”.

Consider `COc1ccc(Oc2ncc3ncc(=O)n(C[C@H]4CCCO4)c3n2)cc1`, for which the AC50 result was “inactive”.

As for `CCOc1[nH]n(-c2ccc(Cl)cc2)c(=O)c1C=Nc1ccc(O)cc1`, the AC50 entry was “inactive”.

As to `FC(F)(F)c1ccccc1-c1nc(NCCN2CCOCC2)c2ccccc2n1`, the AC50 entry was “inactive”.

With `O=C(NC(N1CCCC1)C(Cl)(Cl)Cl)c1ccccc1` (stereo not drawn), the AC50 was 7.94 µM (active).

Regarding `CN(C)CCNC(=O)C(C(=O)c1ccc(F)cc1)n1ccccc1=O` (stereo not drawn), the AC50 entry was “inactive”.

As for `Cc1ccccc1-c1nc(-c2ccc(NC(=O)c3cccs3)cc2)no1`, the AC50 was 2.82 µM (active).

On to `COc1cc(OC)c2c(c1Cl)O[C@@]1(C2=O)[C@H](C)CC(=O)C[C@@H]1OC`, for which the AC50 entry was “inactive”.
